# Experimental data: PubChem BioAssay (NCI)
# This is part of a sample that, as a whole, favours compounds with a hit. Of some 79,000 tested, about 15% had one in any assay. Unmarked numbers belong to inactive results. Active and inactive are the calls of the source. Cut-off read from the data, not from the text of the source: active = growth inhibition above about 70%; inactive = the rest.
# Key:
# [1] = NCI Yeast Anticancer Drug Screen. Data for the rad52 strain (AID 147);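 note: 0% = growth of vehicle-treated control cultures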; conditions: S. cerevisiae rad52 mutant growth inhibition, active compounds read high
# In short: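 Read-out: growth inhibition versus vehicle-treated controls. Cells were a DNA repair-deficient yeast strain treated with compounds.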
# [2] = NCI Yeast Anticancer Drug Screen. Data for the wt1 strain (AID 149);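 note: 0% = growth of vehicle-treated wt1 cultures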; conditions: S. cerevisiae wt1 strain (SPY 50644) growth inhibition, active compounds read high
# In short: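 wt1 yeast, compound-treated; % growth inhibition vs vehicle control.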
# [3] = NCI Yeast Anticancer Drug Screen. Data for the rad50EPP+ strain (AID 151);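 note: 0% = growth of vehicle-treated control cultures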; conditions: S. cerevisiae rad50 mutant strain, active compounds read high
# In short: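 Growth inhibition read against vehicle controls in rad50EPP+ yeast, a strain altered in DNA damage repair, after compound exposure.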
# [4] = NCI Yeast Anticancer Drug Screen. Data for the rad50 strain (AID 155);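 note: 0% = growth of vehicle-only cultures of the same strain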; conditions: S. cerevisiae rad50 strain growth inhibition, active compounds read high
# In short: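 Genetically altered yeast (DNA repair pathway); compound treatment; growth inhibition vs vehicle ctrl.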
# [5] = NCI Yeast Anticancer Drug Screen. Data for the mec2-1 strain (AID 157); conditions: S. cerevisiae mec2-1 strain, active compounds read high
# In short: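 Yeast mec2-1 mutant treated with compound. Readout: growth inhibition vs vehicle controls.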
# [6] = NCI Yeast Anticancer Drug Screen. Data for the sgs1 mgt1 strain (AID 161);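 note: 0% = growth of cultures given vehicle only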; conditions: S. cerevisiae sgs1 mgt1 strain, active compounds read high
# In short: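 Mutant yeast exposed to compound; growth scored against vehicle-only wells.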
# [7] = NCI Yeast Anticancer Drug Screen. Data for the CLN2oe strain (AID 163);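 note: 0% = growth of vehicle-only control cultures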; conditions: S. cerevisiae CLN2oe strain, active compounds read high
# In short: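 Read-out: yeast growth inhibition, expressed relative to vehicle-only controls. The strain bears an engineered cell-cycle alteration.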
# [8] = NCI Yeast Anticancer Drug Screen. Data for the cln2 rad14 strain (AID 165);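 note: 0% = growth equal to vehicle treated cultures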; conditions: S. cerevisiae cln2 rad14 strain, active compounds read high
# In short: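 cln2 rad14 yeast strain; compound exposure; growth inhibition read vs vehicle controls.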
# [9] = NCI Yeast Anticancer Drug Screen. Data for the bub3 strain (AID 167); conditions: S. cerevisiae bub3 mutant strain, active compounds read high
# In short: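 Yeast carrying a defined mutation is treated with each compound, and growth is compared with that of vehicle-exposed cells to give inhibition.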
# [10] = NCI Yeast Anticancer Drug Screen. Data for the wt2 strain (AID 169);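 note: 0% = growth of vehicle-treated yeast cultures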; conditions: S. cerevisiae wt2 strain growth inhibition, active compounds read high
# In short: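 Read-out: growth inhibition versus vehicle-treated control cultures after compound exposure of the yeast strain.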
# [11] = NCI Yeast Anticancer Drug Screen. Data for the mlh1 strain (AID 171);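 note: 0% = growth of vehicle-treated control cultures of the same strain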; conditions: S. cerevisiae mlh1 strain growth inhibition, active compounds read high
# In short: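 Read-out: growth inhibition versus vehicle controls. Strain: engineered yeast with a defined DNA repair or cell cycle defect, compound-treated.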
# [12] = NCI Yeast Anticancer Drug Screen. Data for the sgs1 strain (AID 173);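 note: 0% = growth of vehicle-only control cultures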; conditions: S. cerevisiae sgs1 mutant, active compounds read high
# In short: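 Read-out: yeast growth inhibition relative to vehicle controls, following compound exposure of a strain with a defined DNA repair/cell cycle alteration.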
# [13] = NCI Yeast Anticancer Drug Screen. Data for the mlh1 rad18 strain (AID 175); conditions: S. cerevisiae mlh1 rad18 strain growth inhibition, active compounds read high
# In short: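 Yeast w/ defined DNA-repair lesions; compound exposure; growth vs vehicle controls → % inhibition.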
# [14] = NCI Yeast Anticancer Drug Screen. Data for the rad18 strain (AID 177); conditions: S. cerevisiae rad18 mutant growth inhibition, active compounds read high
# In short: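 Readout: growth inhibition vs vehicle controls. Cells: genetically altered yeast strain, DNA repair defect.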
# [15] = NCI Yeast Anticancer Drug Screen. Data for the rad14 strain (AID 159);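 note: 0% = growth of vehicle-treated control cultures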; conditions: S. cerevisiae rad14 strain growth inhibition, active compounds read high
# In short: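 Test compounds were applied to a repair-deficient yeast strain. Its growth was then compared with that of cultures given vehicle alone, and inhibition was expressed relative to those controls.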
# [16] = at 5.0 µM (retest, dose inferred, filed as 0.5)
# [17] = at 50.0 µM (retest, dose inferred, filed as 5.0)
smiles,measurement,setting,value
O=C(Nc1cccs1)c1ccccc1,growth inhibition,[1]; at 1.2 µM,-5%
same,growth inhibition,[1]; at 3.7 µM,-3%
same,growth inhibition,[1]; at 11.0 µM,-5%
same,growth inhibition,[1]; at 33.0 µM,3%
same,growth inhibition,[1]; at 100.0 µM,67%
same,growth inhibition,[2]; at 1.2 µM,-5%
same,growth inhibition,[2]; at 3.7 µM,-6%
same,growth inhibition,[2]; at 11.0 µM,-8%
same,growth inhibition,[2]; at 33.0 µM,-6%
same,growth inhibition,[2]; at 100.0 µM,48%
same,growth inhibition,[3]; at 1.2 µM,-1%
same,growth inhibition,[3]; at 3.7 µM,7%
same,growth inhibition,[3]; at 11.0 µM,10%
same,growth inhibition,[3]; at 33.0 µM,18%
same,growth inhibition,[3]; at 100.0 µM,38%
same,growth inhibition,[4]; at 1.2 µM,-4%
same,growth inhibition,[4]; at 3.7 µM,-8%
same,growth inhibition,[4]; [16],-155%
same,growth inhibition,[4]; at 11.0 µM,10%
same,growth inhibition,[4]; at 33.0 µM,42%
same,growth inhibition,[4]; [17],82% (active)
same,growth inhibition,[4]; at 50.0 µM,94.8% (active)
same,growth inhibition,[4]; at 100.0 µM,92% (active)
same,growth inhibition,[5]; at 1.2 µM,-1%
same,growth inhibition,[5]; at 3.7 µM,-1%
same,growth inhibition,[5]; [16],-52%
same,growth inhibition,[5]; at 11.0 µM,-4%
same,growth inhibition,[5]; at 33.0 µM,3%
same,growth inhibition,[5]; [17],-42%
same,growth inhibition,[5]; at 50.0 µM,30.1%
same,growth inhibition,[5]; at 100.0 µM,51%
same,growth inhibition,[6]; [16],-67%
same,growth inhibition,[6]; [17],66%
same,growth inhibition,[6]; at 50.0 µM,65.8%
same,growth inhibition,[7]; at 1.2 µM,0%
same,growth inhibition,[7]; at 3.7 µM,-1%
same,growth inhibition,[7]; at 11.0 µM,-1%
same,growth inhibition,[7]; at 33.0 µM,-1%
same,growth inhibition,[7]; at 100.0 µM,53%
same,growth inhibition,[8]; [16],-65%
same,growth inhibition,[8]; [17],-62%
same,growth inhibition,[8]; at 50.0 µM,-0.2%
same,growth inhibition,[9]; at 1.2 µM,-12%
same,growth inhibition,[9]; at 3.7 µM,-9%
same,growth inhibition,[9]; [16],-68%
same,growth inhibition,[9]; at 11.0 µM,-3%
same,growth inhibition,[9]; at 33.0 µM,-7%
same,growth inhibition,[9]; [17],8%
same,growth inhibition,[9]; at 50.0 µM,13.8%
same,growth inhibition,[9]; at 100.0 µM,64%
same,growth inhibition,[10]; at 1.2 µM,-1%
same,growth inhibition,[10]; at 3.7 µM,-1%
same,growth inhibition,[10]; at 11.0 µM,-2%
same,growth inhibition,[10]; at 33.0 µM,-2%
same,growth inhibition,[10]; at 100.0 µM,67%
same,growth inhibition,[11]; at 1.2 µM,6%
same,growth inhibition,[11]; at 3.7 µM,-5%
same,growth inhibition,[11]; at 11.0 µM,-5%
same,growth inhibition,[11]; at 33.0 µM,2%
same,growth inhibition,[11]; at 100.0 µM,86% (active)
same,growth inhibition,[12]; at 1.2 µM,0%
same,growth inhibition,[12]; at 3.7 µM,-1%
same,growth inhibition,[12]; at 11.0 µM,-1%
same,growth inhibition,[12]; at 33.0 µM,3%
same,growth inhibition,[12]; at 100.0 µM,86% (active)
same,growth inhibition,[13]; [16],-125%
same,growth inhibition,[13]; [17],80% (active)
same,growth inhibition,[13]; at 50.0 µM,94.6% (active)
same,growth inhibition,[14]; at 1.2 µM,-6%
same,growth inhibition,[14]; at 3.7 µM,-2%
same,growth inhibition,[14]; at 11.0 µM,1%
same,growth inhibition,[14]; at 33.0 µM,4%
same,growth inhibition,[14]; at 100.0 µM,94% (active)
COC(=N)c1ccc(O)c(C)c1,growth inhibition,[1]; at 1.2 µM,-3%
same,growth inhibition,[1]; at 3.7 µM,-6%
same,growth inhibition,[1]; at 11.0 µM,-11%
same,growth inhibition,[1]; at 33.0 µM,-16%
same,growth inhibition,[1]; at 100.0 µM,-5%
same,growth inhibition,[2]; at 1.2 µM,-6%
same,growth inhibition,[2]; at 3.7 µM,-5%
same,growth inhibition,[2]; at 11.0 µM,-6%
same,growth inhibition,[2]; at 33.0 µM,-5%
same,growth inhibition,[2]; at 100.0 µM,-3%
same,growth inhibition,[3]; at 1.2 µM,-1%
same,growth inhibition,[3]; at 3.7 µM,1%
same,growth inhibition,[3]; at 11.0 µM,5%
same,growth inhibition,[3]; at 33.0 µM,11%
same,growth inhibition,[3]; at 100.0 µM,9%
same,growth inhibition,[4]; at 1.2 µM,-7%
same,growth inhibition,[4]; at 3.7 µM,-19%
same,growth inhibition,[4]; [16],-138%
same,growth inhibition,[4]; at 11.0 µM,-6%
same,growth inhibition,[4]; at 33.0 µM,7%
same,growth inhibition,[4]; [17],10%
same,growth inhibition,[4]; at 50.0 µM,50.4%
same,growth inhibition,[4]; at 100.0 µM,3%
same,growth inhibition,[5]; at 1.2 µM,0%
same,growth inhibition,[5]; at 3.7 µM,0%
same,growth inhibition,[5]; [16],-46%
same,growth inhibition,[5]; at 11.0 µM,-1%
same,growth inhibition,[5]; at 33.0 µM,1%
same,growth inhibition,[5]; [17],-21%
same,growth inhibition,[5]; at 50.0 µM,2.2%
same,growth inhibition,[5]; at 100.0 µM,1%
same,growth inhibition,[15]; at 1.2 µM,-3%
same,growth inhibition,[15]; at 3.7 µM,0%
same,growth inhibition,[15]; at 11.0 µM,-2%
same,growth inhibition,[15]; at 33.0 µM,-4%
same,growth inhibition,[15]; at 100.0 µM,-1%
same,growth inhibition,[6]; [16],-53%
same,growth inhibition,[6]; [17],-40%
same,growth inhibition,[6]; at 50.0 µM,-8.2%
same,growth inhibition,[7]; at 1.2 µM,-2%
same,growth inhibition,[7]; at 3.7 µM,3%
same,growth inhibition,[7]; at 11.0 µM,0%
same,growth inhibition,[7]; at 33.0 µM,-3%
same,growth inhibition,[7]; at 100.0 µM,-6%
same,growth inhibition,[8]; [16],-52%
same,growth inhibition,[8]; [17],-22%
same,growth inhibition,[8]; at 50.0 µM,-38.2%
same,growth inhibition,[9]; at 1.2 µM,-3%
same,growth inhibition,[9]; at 3.7 µM,-5%
same,growth inhibition,[9]; [16],-61%
same,growth inhibition,[9]; at 11.0 µM,0%
same,growth inhibition,[9]; at 33.0 µM,-2%
same,growth inhibition,[9]; [17],78% (active)
same,growth inhibition,[9]; at 50.0 µM,5.2%
same,growth inhibition,[9]; at 100.0 µM,4%
same,growth inhibition,[10]; at 1.2 µM,-2%
same,growth inhibition,[10]; at 3.7 µM,0%
same,growth inhibition,[10]; at 11.0 µM,-2%
same,growth inhibition,[10]; at 33.0 µM,-4%
same,growth inhibition,[10]; at 100.0 µM,-1%
same,growth inhibition,[11]; at 1.2 µM,6%
same,growth inhibition,[11]; at 3.7 µM,-6%
same,growth inhibition,[11]; at 11.0 µM,-7%
same,growth inhibition,[11]; at 33.0 µM,-7%
same,growth inhibition,[11]; at 100.0 µM,-7%
same,growth inhibition,[12]; at 1.2 µM,-1%
same,growth inhibition,[12]; at 3.7 µM,-1%
same,growth inhibition,[12]; at 11.0 µM,-1%
same,growth inhibition,[12]; at 33.0 µM,-2%
same,growth inhibition,[12]; at 100.0 µM,-2%
same,growth inhibition,[14]; at 1.2 µM,-2%
same,growth inhibition,[14]; at 3.7 µM,-1%
same,growth inhibition,[14]; at 11.0 µM,1%
same,growth inhibition,[14]; at 33.0 µM,3%
same,growth inhibition,[14]; at 100.0 µM,8%
